BAZ2B inh: inhibitors of human BAZ2B bromodomain; AlphaScreen BAZ2B-H3K14Ac peptide displacement; AID 504333; Potency, µM (highest dose often 114 µM), hits mostly inhibitors; Q9UIF8; 4.4% of 360,000 active; note: nearly all actives have a fitted effect of over 60% in size
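AlphaScreen displacement: compounds (up to 110uM) incubated 30 min at room temperature with a preformed 50 nM BAZ2B/50 nM biotinylated H3K14Ac peptide complex in PBS pH 7.4 with Tween-20. Donor and acceptor beads at 10 ug/mL final added, 20 min light-protected before reading.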
HP1b chromo inh: blocks HP1-beta chromodomain binding to methylated histone tails | P83916 | AlphaScreen HP1-beta / biotin-H3K9me3 peptide binding | Potency, µM (doses to about 114 µM), most hits filed as inhibitors | 0.56% of 390,000 active | AID 540317; note: nearly all actives have a fitted effect of over 70% in size
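Compound inhibition of the preformed complex between 50 nM HP1-beta and 50 nM biotinylated H3K9me3 peptide was read by AlphaScreen. Buffer was PBS pH 7.4 with 0.01% Tween-20. Incubations ran 30 min at room temperature, with 10 ug/mL donor/acceptor beads.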
TDP1 inh: inhibitors of human tyrosyl-DNA phosphodiesterase TDP1; Potency, µM (series often up to 130 µM), usual class: inhibitors; recombinant TDP1, AlphaScreen DNA substrate cleavage; Q9NUW8; AID 485290; 0.28% of 350,000 active; note: nearly all actives have a fitted effect of over 40% in size
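Signal: AlphaScreen proximity between streptavidin donor and anti-FITC acceptor beads on intact substrate. Reaction: Tdp1 1 nM, substrate 15 nM final, 5 min RT after 15 min compound preincubation.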
CtBP-E1A blk: blocks the CtBP interaction with E1A; AlphaScreen GST-E1A/His-CtBP binding, 1536-well; stronger effect = lower value; activity change, % (no concentration beside the values); 0.49% of 340,000 active; AID 651724; in the data active = activity change below about -65%; inconclusive = mostly about -30% to -63%
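GST-E1A and His-tagged CtBP (125 nM each as 5X stock) were preincubated with pin-transferred compound for 2 h at 37 °C in the dark, then glutathione donor and nickel acceptor beads were added for 1 h before AlphaScreen reading.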
Six1-Eya2 blk: blocks human Six1 binding to Eya2; Q15475+O00167; AlphaScreen GST-Six1/His-Eya2 binding, biochemical; stronger effect = lower value; activity change, % (no concentration beside the values); 0.56% of 360,000 active; in the data active = activity change below about -65%; inconclusive = mostly about -30% to -63%
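AlphaScreen luminescence read after one hour at 37 °C in darkness. Pin-transferred compounds met GST-Six1 and His-Eya2 protein (5X stock 250 nM/500 nM) plus glutathione donor and Ni-chelate acceptor beads (5X, 50 ug/mL).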
JMJD2A Tudor inh: blocks the human JMJD2A Tudor domain. 4.4% of 390,000 active. Potency, µM (top dose mostly 114 µM), hits mostly inhibitors. O75164. AlphaScreen JMJD2A-Tudor / H3K4me3 peptide binding; note: nearly all actives have a fitted effect of over 50% in size
Each line names hits and unclear results; the compound was inactive in the other large screens. Most compounds without a hit are left out; they make up all but 5.3% or so of the library. Unless noted, calls come from the whole dose curve; as a rule, active = well fitted inhibition curve with a large enough effect; inconclusive = small, poorly fitted or top-dose-only effect; inactive = no such curve, though single readings can be large or run the other way.

O=C(CSc1nc2ncccc2o1)Nc1ccc(Cl)cc1F	none (no result: CtBP-E1A blk, Six1-Eya2 blk)
Oc1c(C(Nc2nc3ccccc3s2)c2ccco2)ccc2cccnc12 (stereo not drawn)	BAZ2B inh 50µM, Six1-Eya2 blk -73, JMJD2A Tudor inh inconclusive
CCOC(=O)c1c(NC(=O)C(C)Sc2cn(CCNC(=O)c3ccccc3OC)c3ccccc23)sc2c1CCC2 (stereo not drawn)	BAZ2B inh 8.91µM (no result: CtBP-E1A blk, Six1-Eya2 blk)
Cc1nc2cc(NCc3ccccc3O)ccc2n1Cc1ccccc1	BAZ2B inh 20µM, HP1b chromo inh inconclusive, JMJD2A Tudor inh 32µM
CCCN(C(=O)c1cn(C)c(=O)c2cc(OC)c(OC)cc12)c1ccc(CC)cc1	none (no result: CtBP-E1A blk, Six1-Eya2 blk)
O=S(=O)(O)c1cc(I)c(O)c2ncccc12	none (no result: BAZ2B inh, HP1b chromo inh, CtBP-E1A blk, Six1-Eya2 blk, JMJD2A Tudor inh)
COc1ccc(NC(=O)CSc2ncc(-c3ccc(F)cc3)n2Cc2ccco2)cc1	BAZ2B inh 32µM, HP1b chromo inh inconclusive, JMJD2A Tudor inh 56µM
CCOC(=O)C1=C(Cn2cnc3ccccc32)NC(=O)NC1c1ccc(Cl)cc1 (stereo not drawn)	none
Cc1ccc(C(=O)CC(C(=O)O)c2cn(CCC#N)c3ccccc23)cc1 (stereo not drawn)	HP1b chromo inh inconclusive, JMJD2A Tudor inh 50.1µM
CN(C)c1ccc(C=C2SC(=S)NC2=O)cc1	JMJD2A Tudor inh inconclusive (no result: BAZ2B inh, TDP1 inh)
O=c1cc(CSc2ccccc2)[nH]c2ccccc12	none (no result: TDP1 inh)
CCC(CO)Oc1cc(NCc2ccccc2O)c2ncn(C(C)C)c2c1 (stereo not drawn)	JMJD2A Tudor inh inconclusive (no result: BAZ2B inh)
CC(C)C(=O)NC(c1ccco1)c1ccc2cccnc2c1O (stereo not drawn)	CtBP-E1A blk -91, Six1-Eya2 blk -93, JMJD2A Tudor inh 79µM (no result: BAZ2B inh)
CCC(=O)N(C)/C=C1\Sc2ccccc2C1=O	BAZ2B inh 56.2µM
COCC(C)NCc1ccc(C)cc1C (stereo not drawn)	JMJD2A Tudor inh 4.47µM
Cc1ccnc(NC(c2cccc(O)c2)c2ccc3ccc(C)nc3c2O)c1 (stereo not drawn)	BAZ2B inh inconclusive, JMJD2A Tudor inh inconclusive (no result: TDP1 inh, CtBP-E1A blk, Six1-Eya2 blk)
COc1ccc(-c2cc(C(=O)OCc3ccccn3)c3ccccc3n2)cc1	BAZ2B inh inconclusive, JMJD2A Tudor inh 20µM (no result: TDP1 inh)
CCOc1ccc(NC(=O)CSc2nc3ccsc3c(=O)n2CCC(C)C)cc1	none (no result: CtBP-E1A blk, Six1-Eya2 blk)
C#CCCc1cscc1/C=[N+](\[O-])c1ccc(C(=O)OCC)cc1	HP1b chromo inh inconclusive, JMJD2A Tudor inh 50.1µM
OC(c1ccccc1)(c1ccccc1)c1cnc2ccccn12	none (no result: BAZ2B inh, HP1b chromo inh, CtBP-E1A blk, Six1-Eya2 blk)
COc1cccc(-n2cc(C(=O)Nc3ccccc3C(N)=O)c3ccccc3c2=O)c1	none (no result: CtBP-E1A blk, Six1-Eya2 blk)
COc1ccc(C(C(=O)NCc2ccccc2)N(C(=O)Cn2nnc3ccccc32)c2cccc(OC)c2)cc1 (stereo not drawn)	none (no result: CtBP-E1A blk, Six1-Eya2 blk)
O=C(CC1CCCCC1)NCc1ccccn1	none
O=C(C1CC(c2ccccc2O)=NO1)N1CCCCC1 (stereo not drawn)	BAZ2B inh inconclusive, JMJD2A Tudor inh 89.1µM
Cc1cc(Cl)c2oc(C(=O)N3CCOCC3)c(C)c2c1	none (no result: BAZ2B inh, HP1b chromo inh, TDP1 inh, JMJD2A Tudor inh)
CN(C)S(=O)(=O)c1cccc(NC(=S)N/N=C/C2CC=CCC2)c1 (stereo not drawn)	JMJD2A Tudor inh 12.6µM
O=c1/c(=C/c2ccco2)sc2nc(-c3ccccc3Br)nn12	BAZ2B inh 44.7µM, HP1b chromo inh 8.91µM, JMJD2A Tudor inh 50.1µM
C/C(=N\NC(=O)c1cccnc1)c1ccc(OC2OCCOC2Oc2ccc(/C(C)=N/NC(=O)c3cccnc3)cc2)cc1 (stereo not drawn)	HP1b chromo inh inconclusive, JMJD2A Tudor inh 14.1µM
Oc1ccc(C=NNc2ccccn2)c(O)c1	Six1-Eya2 blk -91, JMJD2A Tudor inh 20µM (no result: BAZ2B inh, TDP1 inh)
CNc1ccc(Br)cc(C(=O)/C=C/c2cccc(Cl)c2Cl)c1=O	BAZ2B inh inconclusive, JMJD2A Tudor inh 44.7µM
COc1ccc(-c2nc(-c3cccs3)c(-c3cccs3)[nH]2)cc1OC	CtBP-E1A blk -73.0, Six1-Eya2 blk inconclusive
O=C(Nc1ccc(Nc2ccccc2)cc1)c1c(F)c(F)c(F)c(F)c1F	none (no result: TDP1 inh)
COc1cc2cc(NC(C)=O)cc(NCc3ccccc3)c2cc1OC	BAZ2B inh 45µM, JMJD2A Tudor inh inconclusive (no result: TDP1 inh)
O=C(NCc1ccc2c(c1)OCO2)c1ccc2c(c1)N(Cc1c(F)cccc1Cl)C(=O)c1ccccc1S2	none (no result: BAZ2B inh, CtBP-E1A blk, Six1-Eya2 blk)
